Some test systems named below: NCI-H23 lung; NCI-H226 lung; HOP-62 NSCLC; NCI-H460 lung; NCI-H522 lung; A549/ATCC NSCLC; 786-0 renal; COLO 205 colon; DU-145 prostate; K-562 leukemia; MALME-3M melanoma; MDA-MB-231 breast; RXF 393 renal; SF-268 CNS; SF-295 CNS; SF-539 CNS; UACC-257 melanoma; M14 melanoma; HCT-15 colon.
What all share (assay): NCI-60 one-dose screen, 48 h (100 = growth as untreated, 0 = no growth, -100 = all killed)
Settings in all cases: 10 µM unless noted

SMILES strings stand for the structures. This is part of a sample that, as a whole, favours compounds with a hit. Of some 83,000 tested, about 20% had one in any assay.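 Single-concentration screen, 48 h exposure, 96-well plates. Endpoint: percent growth. Below 10 = active.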 Unmarked numbers belong to inactive results. Calls of active or inactive are those of the source.

`O=C1OCC/C1=C\OCCCO/C=C1\CCOC1=O`: the growth in the experiment on NCI-H23 lung is 102%; in the experiment on NCI-H226 lung, 103%; with HOP-62 NSCLC, 122%; with NCI-H460 lung, 107%; with NCI-H522 lung, 98.3%; in the experiment with A549/ATCC NSCLC, 98.7%. Besides, the growth in the experiment with 786-0 renal is 102%; with COLO 205 colon, 141%; with DU-145 prostate it was 115%; with K-562 leukemia it was 107%; in the experiment with MALME-3M melanoma, 95.2%; with MDA-MB-231 breast it was 107%. Also, the growth in the experiment on RXF 393 renal was 117%; in the experiment with SF-268 CNS it was 109%; with SF-295 CNS it was 106%; with SF-539 CNS, 105%; in the experiment on UACC-257 melanoma, 106%; in the experiment with M14 melanoma it was 110%. Further, in the experiment on HCT-15 colon, the growth is 98.1%.
With `Clc1ccccc1[C@@H]1C[C@@H]2Cc3cc(Br)c4ccccc4c3N1O2`, the growth with NCI-H23 lung was 50.8%; with NCI-H226 lung it was 73.5%; in the experiment on HOP-62 NSCLC it was 54.3%; in the experiment on NCI-H460 lung, 18.1%; in the experiment with NCI-H522 lung, 20%; with A549/ATCC NSCLC, 48%. Also, the growth in the experiment on 786-0 renal was 56.1%; in the experiment with COLO 205 colon, 33.1%; in the experiment with DU-145 prostate it was 61%; in the experiment with K-562 leukemia, 10%; in the experiment with MDA-MB-231 breast it was 39%; in the experiment with RXF 393 renal, 39.3%. Besides, the growth with SF-268 CNS is 46.1%; with SF-295 CNS it was 24.6%; in the experiment with SF-539 CNS, 6.71% (active); with UACC-257 melanoma it was 47.4%; in the experiment with M14 melanoma it was 20.8%; with HCT-15 colon, 35.7%.
As to `CN1COc2ccc3ccccc3c2C1`, the growth in the experiment with NCI-H23 lung is 88.8%; in the experiment with NCI-H226 lung, 93.7%; in the experiment on HOP-62 NSCLC it was 80.1%; in the experiment on NCI-H460 lung it was 107%; in the experiment with NCI-H522 lung it was 90.3%; with A549/ATCC NSCLC it was 97.4%. The growth with 786-0 renal was 91%; with COLO 205 colon, 133%; with DU-145 prostate it was 107%; with K-562 leukemia, 99.7%; in the experiment with MALME-3M melanoma, 111%; in the experiment on MDA-MB-231 breast, 102%. Further, the growth with RXF 393 renal is 107%; in the experiment with SF-268 CNS, 100%; in the experiment on SF-295 CNS it was 96.1%; in the experiment with SF-539 CNS it was 84.9%; in the experiment with UACC-257 melanoma, 107%; in the experiment with M14 melanoma, 86.4%. Moreover, the growth in the experiment on HCT-15 colon was 106%.
For the molecule `CCOc1nc(-c2ccccc2)cc2c(O)c(-c3nnco3)[nH]c(=O)c12`, the growth was 63.1% in the experiment on NCI-H23 lung; 64.2% in the experiment on NCI-H226 lung; 47.9% in the experiment with HOP-62 NSCLC; 28.2% in the experiment on NCI-H460 lung; 5.8% (active) in the experiment with NCI-H522 lung; 38.9% with A549/ATCC NSCLC. For the same molecule, the growth is 57.9% with 786-0 renal; 72.2% with COLO 205 colon; 50.8% with DU-145 prostate; 39.3% with K-562 leukemia; 59.9% in the experiment on MALME-3M melanoma; 38.7% in the experiment on MDA-MB-231 breast. The growth in the experiment with SF-268 CNS is 52.5%; with SF-295 CNS, 36%; in the experiment on SF-539 CNS it was 54.9%; with UACC-257 melanoma it was 11.8%; with M14 melanoma it was 59.4%; in the experiment with HCT-15 colon, 23.5%.
For `ClC1=C(Cl)C(Cl)=C(Cl)C1=Cc1ccc(Cl)cc1`, the growth is 33.1% with NCI-H23 lung; 87.7% with NCI-H226 lung; 47.4% with HOP-62 NSCLC; -63.4% (active) in the experiment with NCI-H460 lung; 27.5% with NCI-H522 lung; -43% (active) with 786-0 renal. Also, the growth in the experiment on COLO 205 colon was 13.5%; in the experiment on DU-145 prostate, -75.4% (active); in the experiment with K-562 leukemia, -0.422% (active); with MALME-3M melanoma, -2.75% (active); with MDA-MB-231 breast, 14.3%; with RXF 393 renal, 20.5%. For the same molecule, the growth in the experiment on SF-268 CNS is -69.3% (active); in the experiment on SF-295 CNS, 34.2%; in the experiment on SF-539 CNS, 91.2%; in the experiment on M14 melanoma it was -47.6% (active); in the experiment with HCT-15 colon it was 66.5%.
For `COc1cc(NC(=O)c2cc3ccccc3cc2O)c(OC)cc1Cl`, the growth in the experiment with NCI-H23 lung is -19.3% (active); in the experiment on NCI-H226 lung, 13.5%; with HOP-62 NSCLC it was -29.6% (active); in the experiment with NCI-H460 lung it was 3.33% (active); in the experiment on NCI-H522 lung, -30.1% (active); in the experiment with A549/ATCC NSCLC, 5.74% (active). Besides, the growth in the experiment on 786-0 renal was -5.13% (active); in the experiment on COLO 205 colon, 41.6%; in the experiment on DU-145 prostate, 25.6%; in the experiment on K-562 leukemia, -2.3% (active); in the experiment with MALME-3M melanoma, -23.7% (active); with MDA-MB-231 breast, 18.5%. Moreover, the growth in the experiment on RXF 393 renal is 20.9%; in the experiment with SF-268 CNS, 27.3%; in the experiment with SF-295 CNS, 8.57% (active); in the experiment with SF-539 CNS it was 7.7% (active); with UACC-257 melanoma, -22.2% (active); in the experiment with M14 melanoma, 4.56% (active). The growth with HCT-15 colon was 13.8%.
Consider `Oc1[nH]c2ccc(Cl)cc2c1/C=c1/ccc2c(c1)N=C(c1ccc(C(F)(F)F)cc1)N=2`, for which the growth is 67.2% with NCI-H23 lung; 88.7% in the experiment on NCI-H226 lung; 71.5% with HOP-62 NSCLC; 39.2% in the experiment with NCI-H460 lung; 45.7% in the experiment on NCI-H522 lung; 70.5% with A549/ATCC NSCLC. Besides, the growth with 786-0 renal was 16.7%; with DU-145 prostate, 70%; in the experiment with K-562 leukemia it was 26.9%; in the experiment on MALME-3M melanoma, 69.2%; in the experiment with MDA-MB-231 breast, 83.4%; with RXF 393 renal, 5.23% (active). The growth is 40.9% in the experiment on SF-295 CNS; 80.1% with SF-539 CNS; 66% with UACC-257 melanoma; 54.4% in the experiment on M14 melanoma; 54.1% in the experiment with HCT-15 colon.
